NR3A LBD binder – binders of NR3A ligand-binding domain, primary screen, biophysical, differential scanning fluorimetry, uHTS | Glutamate receptor ionotropic, NMDA 3A (GRIN3A) ligand-binding domain | NR3A LBD differential scanning fluorimetry, Tm shift; 0% = protein alone, 100% = glycine-bound protein | Tm shift relative to glycine control, % at 25 µM | 340,000 tested, 2.5% active | AID 1259313, 2017;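 active = melting temperature shift of at least 10% of the positive control shift, at one fixed dose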
UBC13 polyUb – UBC13 polyubiquitin chain formation inhibitors, primary screen, biochemical, TR-FRET, uHTS; inhibition, % at 20 µM; 330,000 tested, 0.47% active; in the data active = inhibition above about 45%, passing the limit was not always enough
Target sequence (P61088 whole entry, looked up): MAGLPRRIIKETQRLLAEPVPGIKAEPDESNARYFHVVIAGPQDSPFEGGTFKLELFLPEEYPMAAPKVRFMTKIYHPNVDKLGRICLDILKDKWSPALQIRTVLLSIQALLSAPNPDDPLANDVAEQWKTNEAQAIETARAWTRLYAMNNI
SUMO HTRF inh – inhibitors of in vitro SUMOylation cascade, primary screen, biochemical, HTRF, uHTS | SUMO-conjugating enzyme UBC9 (Homo sapiens), P63279 | HTRF SUMOylation assay, SAE1/SAE2 + UBC9 | inhibition, % at 35 µM | 290,000 tested, 0.36% active | AID 2006, 2009; in the data active = inhibition above about 50%, passing the limit was not always enough
Target sequence (P63279 whole entry, looked up): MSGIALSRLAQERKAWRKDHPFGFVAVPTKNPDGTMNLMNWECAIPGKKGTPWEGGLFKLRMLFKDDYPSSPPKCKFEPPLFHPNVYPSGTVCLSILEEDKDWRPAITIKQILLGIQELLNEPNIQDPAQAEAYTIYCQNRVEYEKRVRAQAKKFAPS
sPLA2-III inh – human group III sPLA2 inhibitors, primary screen, biochemical, QFRET, BODIPY PC-A2 liposome substrate; Group 3 secretory phospholipase A2 (Homo sapiens), Q9NZ20; QFRET BODIPY PC-A2 liposome hydrolysis, fluorescence; inhibition, % at 12.2 µM; 370,000 tested, 0.56% active; AID 743126, 2013;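 active = inhibition above mean plus 3 SD of compounds lying within the high and low control bounds, cut at about 19% in these data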
sPLA2 confirm – human group III sPLA2 inhibitors, confirmation, biochemical, QFRET, triplicate; 2,000 tested, 34% active; shares compounds with sPLA2-III inh; recombinant hGIII-sPLA2, BODIPY PC-A2 QFRET fluorescence; inhibition, % at 12.2 µM;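 active = mean inhibition across triplicates above the hit cutoff set in the earlier primary screen, cut at about 19% in these data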
BODIPY interf – 535nm fluorescence optical interference, confirmation, artefact control for HGIII-sPLA2 inhibitor project, biochemical, QFRET; shares compounds with sPLA2-III inh; 2,000 tested, 8.5% active; AID 743282, 2014; BODIPY FL product fluorescence interference; inhibition, % at 12.2 µM;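 active = average inhibition above the solvent-only control mean plus 3 SD, cut at about 6% in these data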
535nm interf DR – 535nm fluorescence optical interference, dose response, artefact control for HGIII-sPLA2 inhibitor project, biochemical, QFRET | IC50, µM | BODIPY FL product fluorescence interference, cell-free | 240 tested, under 10 active | AID 743455, 2014 | shares compounds with sPLA2-III inh;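 active = IC50 at or below 10 µM; inactive = IC50 above 10 µM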
Large screens that a line does not name were inactive (follow-up assays come after a bar, where shown). In the library only some 3.3% were active in any assay of this set; here they are far more common.

CCCC1CCC2(CCCN2CCOC(=S)Nc2ccccc2Br)CC1 (stereo not given)	none (no result: NR3A LBD binder, UBC13 polyUb, SUMO HTRF inh)
O=c1c2ccccc2[nH]c(=S)n1Cc1cccnc1	sPLA2-III inh 20.1 | sPLA2 confirm inactive | BODIPY interf inactive
COc1ccc(C2CC(=O)Nc3cc(OC)c(OC)cc32)cc1 (stereo not given)	sPLA2-III inh 21 (no result: NR3A LBD binder, UBC13 polyUb, SUMO HTRF inh) | sPLA2 confirm inactive | BODIPY interf inactive
COC(=O)[C@H]1C[C@@]2(N3CCCC3)c3ccccc3N[C@H]2N1S(=O)(=O)c1ccc([N+](=O)[O-])cc1	none (no result: NR3A LBD binder, UBC13 polyUb, SUMO HTRF inh)
COCCCNC(=O)CN(Cc1ccc(Cl)cc1)S(C)(=O)=O	sPLA2-III inh 20.6 | sPLA2 confirm inactive | BODIPY interf inactive
O=C1c2ccccc2NC(c2ccc(-c3ccccc3F)o2)N1O (stereo not given)	none (no result: SUMO HTRF inh)
O=C(NC1CCCCN(Cc2cccc(Cl)c2)C1=O)c1c(F)cccc1F (stereo not given)	none (no result: NR3A LBD binder, UBC13 polyUb, SUMO HTRF inh)
NC(=S)N/N=C/c1c[nH]c2ccccc12	none
C=CCNC(=S)N(C)[C@H]1C[C@H]2c3[nH]c4cccc(-c5cccc(F)c5)c4c3CCN2C(=O)[C@H]1[C@H](C)O	none (no result: NR3A LBD binder, UBC13 polyUb, SUMO HTRF inh)
Cc1nc2ccc(NS(=O)(=O)c3ccccc3Cl)cc2s1	none (no result: SUMO HTRF inh)
COc1ccc(C(=O)Nc2ccc(N3CCOCC3)cc2)cc1S(=O)(=O)N1CCOCC1	none (no result: SUMO HTRF inh)
O=C(OC12CCCN(C1)/C(=C/c1ccncc1)C2)c1ccccc1 (stereo not given)	none (no result: NR3A LBD binder, UBC13 polyUb, SUMO HTRF inh)
COc1cc(C(=O)NNC(=S)NC(=O)c2ccc(Cl)cc2)cc(OC)c1OC	sPLA2-III inh 25.9 | sPLA2 confirm 30.0 | BODIPY interf inactive | 535nm interf DR inactive
Cc1cc(C(=O)NNC(=S)Nc2ccccc2)nn1C	sPLA2-III inh 29 | sPLA2 confirm 23 | BODIPY interf inactive
CCn1c(-c2cccn(Cc3ccc(Cl)cc3Cl)c2=O)n[nH]c1=S	sPLA2-III inh 21 | sPLA2 confirm 33 | BODIPY interf inactive | 535nm interf DR inactive
CN(C)c1cccc2c1C(=O)c1ccccc1C2=O	sPLA2-III inh 25.5 | sPLA2 confirm 32.6 | BODIPY interf 6.6
CCCCC(=O)NC(c1cccs1)c1cc(Cl)c2cccnc2c1O (stereo not given)	sPLA2-III inh 24.1 | sPLA2 confirm 31.7 | BODIPY interf inactive | 535nm interf DR inactive
N#Cc1cccc(NC(=O)OC2CCC23CCC(c2ccccc2)CC3)c1 (stereo not given)	none (no result: NR3A LBD binder, UBC13 polyUb, SUMO HTRF inh)
CC1CCc2nc(NC(=O)CN3CCN(Cc4ccc5c(c4)OCO5)CC3)sc2C1 (stereo not given)	none
COc1ccc(C(=O)NNC(=S)NC(=O)c2ccco2)cc1	sPLA2-III inh 20.0 | sPLA2 confirm 24.2 | BODIPY interf inactive
CCCCS(=O)(=O)N1C2=NC3=C(C(=O)N(CCOC)C3=O)C3N(C)c4ccccc4[C@]23C[C@H]1CO (stereo not given in full)	none (no result: NR3A LBD binder, UBC13 polyUb, SUMO HTRF inh)
S=c1[nH]nc(-c2ccc(Cl)cc2Cl)n1Cc1ccccc1	sPLA2-III inh 20 | sPLA2 confirm 28 | BODIPY interf inactive | 535nm interf DR inactive
O=C(NNC(=S)NC1CC2C=CC1C2)c1cccnc1 (stereo not given)	sPLA2-III inh 22.0 | sPLA2 confirm 21.2 | BODIPY interf inactive
COc1ccc(C(=O)NC(=S)Nc2cccc(NC(=O)c3ccco3)c2)cc1[N+](=O)[O-]	NR3A LBD binder 12, sPLA2-III inh 28 | sPLA2 confirm inactive | BODIPY interf inactive
C[C@H]1[C@H](N(Cc2cccs2)Cc2cccs2)CC[C@@]23CCCN2C(=O)CCC[C@@H]13	none (no result: NR3A LBD binder, UBC13 polyUb, SUMO HTRF inh)
CC(C)(C)c1ccc(-c2nnc3n2N=C(c2ccc4ccccc4c2)CS3)cc1	none (no result: NR3A LBD binder, UBC13 polyUb, SUMO HTRF inh)
O=C(O)c1ccc(N/N=C/c2ccnc3ccccc23)cc1	none
COC(=O)[C@]12C[C@H](CC(=O)NCc3ccc(OC)c(OC)c3)C(=O)N(CCc3ccc(OC)c(OC)c3)C1=C[C@H](C(C)C)O[C@@H]2C1CC1	none (no result: NR3A LBD binder, UBC13 polyUb, SUMO HTRF inh)
O=C(NCCc1c[nH]c2ccccc12)OCc1cn(Cc2ccccc2C(F)(F)F)nn1	none (no result: NR3A LBD binder, UBC13 polyUb, SUMO HTRF inh)
CCOC(=O)[C@H]1[C@H]2COc3cc(OC)ccc3[C@@H]2N2C(=O)c3cc(F)ccc3NC(=O)[C@@]12C	sPLA2-III inh 31 (no result: SUMO HTRF inh) | sPLA2 confirm inactive | BODIPY interf inactive
CCCc1cn(-c2ccc3c(c2)[C@]2(CC(=O)N(C)C2c2ccccc2)C(=O)N3CC(C)C)nn1 (stereo not given in full)	none (no result: NR3A LBD binder, UBC13 polyUb, SUMO HTRF inh)
CC(C)NC(=S)NC(c1ccccc1)(c1ccccc1)c1ccccc1	sPLA2-III inh 22 | sPLA2 confirm 29 | BODIPY interf inactive

High-throughput results deposited in PubChem by several laboratories.
